Screening results as filed in PubChem BioAssay.
GCN5L2 inh – qHTS Assay for Inhibitors of GCN5L2; Histone acetyltransferase KAT2A (Homo sapiens), Q92830; GCN5L2 HAT assay, ThioGlo1 CoA-SH fluorescence; Potency, µM (doses to about 58.9 µM), for inactives: at the top dose activity change, negative = inhibition, hits mostly inhibitors; 390,000 tested, 0.21% active; AID 504327, 2011; note: potency is the fitted concentration of half-maximal effect
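GCN5L2 (20nM final) in 50mM HEPES, 0.1mM EDTA pH 7.5, 0.01% Tween-20 was preincubated 15 min at room temperature with compound, then given ThioGlo1 (50uM), H3(1-25) peptide (75uM) and acetyl-CoA (70uM); CoA-thiol fluorescence (Ex340/Em540) was read at 0 and 20 min.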
Pin1 inh – qHTS Assay to Find Inhibitors of Pin1; Pin1 FP peptide displacement, HiFluor488, 10 min; 390,000 tested, 0.009% active; Potency, µM (series often up to 115 µM), without a hit: at the top dose activity, negative = inhibition, most hits filed as inhibitors; Peptidyl-prolyl cis-trans isomerase NIMA-interacting 1 (Homo sapiens), Q13526; active = well fitted inhibition curve with a large enough effect in the polarisation, with a control signal flat, not every such curve was filed as active; inconclusive = small, poorly fitted or top-dose-only effect, or effect the other way, or a change in a side signal; inactive = no such curve, though single readings can be large or run the other way; the % refers to the polarisation; note: potency is the fitted concentration of half-maximal effect
RGS4 inhibitor – Inhibitors of Regulator of G Protein Signaling (RGS) 4: qHTS | 390,000 tested, 0.039% active | Transcreener GDP fluorescence polarization, RGS4-accelerated GTP hydrolysis | Regulator of G-protein signaling 4 (Homo sapiens), P49798 | Potency, µM (highest dose often 114 µM), inactives show at the top dose activity change, negative = inhibition, usual class: inhibitors | AID 504845, 2011; note: potency is the fitted concentration of half-maximal effect; nearly all actives have a fitted effect of over 75% in size
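MLSMR compounds (23 nl, pin-transferred) preincubated 10 min at room temperature with a 500nM (2x) first reagent, then RGS4 at 900nM (2x) plus Transcreener GDP mix added; fluorescence polarization (620/688 nm) read before and after 90 min at 30 °C.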
KCNH2 3.1 block – qHTS for Inhibitors of KCHN2 3.1: Mutant qHTS; activity change, % (tested at about 1.8 µM); 340,000 tested, 0.95% active; AID 720553, 2013; U2OS KCNH2 3.1, thallium flux FluxOr; stronger effect = lower value;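 active = maximum activity change below -70%; inconclusive = maximum activity change from -70% to -50%; inactive = maximum activity change above -50%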;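 note: thallium influx rate constant from kinetic fluorescence after stimulation buffer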
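Measured as rate of thallium-driven FluxOr signal in transduced U2OS cells carrying the 3.1 channel, read kinetically for 2 min upon stimulation; values are rate constants scaled to DMSO control wells.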
KCNH2 WT inh – qHTS for Inhibitors of KCHN2 3.1: Wildtype qHTS. AID 720551, 2013. 340,000 tested, 0.37% active. Voltage-gated inwardly rectifying potassium channel KCNH2 (Homo sapiens), Q12809. U2OS, BacMam KCNH2, thallium flux FluxOr; stronger effect = lower value. activity change, % at 1.84 µM;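 active = maximum activity change below -70%; inconclusive = maximum activity change between -70% and -50%; inactive = maximum activity change above -50%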
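U2OS cells were transduced with wild-type KCNH2 virus (2.03 x 10^8 / mL) for 4 h at room temperature, then cultured overnight at 37 C. Thallium flux was read with FluxOr dye. Rate constants were normalized to DMSO controls.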
PGK inhibitor – qHTS Assay to Find Inhibitors of Phosphoglycerate Kinase | Phosphoglycerate kinase, glycosomal (Trypanosoma brucei brucei), P07378 | PGK/GAPDH coupled, Kinase-Glo luminescence, 60 min | 380,000 tested, 0.043% active | AID 602233, 2012 | Potency, µM (titrated, usually from 57.5 µM), inactives show at the highest dose activity change, negative = inhibition, actives largely listed as inhibitors; note: potency is the fitted concentration of half-maximal effect; nearly all actives have a fitted effect of over 60% in size
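Luminescent ATP detection (Kinase-Glo Plus) follows a 60-minute room-temperature incubation, with wells lacking PGK as controls. Buffer: 100 mM TEA (pH 7.6), 5 mM MgCl2, 0.01% Tween-20. Coupling enzyme GAPDH (100 nM final) supplies unstable 1,3-BPG in-well.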
* = called active by the depositor; [ ] = remark or other dose. This is a sample that favours compounds with a hit; in the whole collection about 1.2% have one here. Unless noted, calls come from the whole dose curve; as a rule, active = well fitted curve in the direction sought with a large enough effect; inconclusive = small, poorly fitted or top-dose-only effect, or another doubt; inactive = no such curve, though single readings can be large; an effect the other way counts as inactive or inconclusive. % is set by controls: 0 for no effect and ±100 for the full control effect.

Results for N=c1n(CCN2CCCC2)c2ccccc2n1CC(O)c1ccc(Cl)c(Cl)c1 (configuration not stated) ?
GCN5L2 inh: 16%; Pin1 inh: 0%; RGS4 inhibitor: inconclusive; KCNH2 3.1 block: -84*

How did O=C1/C(=C/c2cccs2)SC(=S)N1NS(=O)(=O)c1ccccc1 do in these assays?
GCN5L2 inh: -2%; Pin1 inh: -1%; RGS4 inhibitor: -14%; KCNH2 3.1 block: 20; KCNH2 WT inh: -28; PGK inhibitor: 6%

Results for O=C(Nc1cc(Cl)ccc1Oc1ccccc1)C1=COCCO1 ?
GCN5L2 inh: -13%; Pin1 inh: -1%; RGS4 inhibitor: -33%; KCNH2 3.1 block: -74*; KCNH2 WT inh: 6; PGK inhibitor: -3%

What do the screens show for `Cc1ccc(Cn2c(CN3CCN(c4cccc(Cl)c4)CC3)nc3c2c(=O)n(C)c(=O)n3C)cc1`?
GCN5L2 inh: -8%; Pin1 inh: -2%; RGS4 inhibitor: 18%; PGK inhibitor: 1%

What do the screens show for `CC(=O)N1CCCc2cc(S(=O)(=O)CCC(=O)N3CCN(c4cccc(C)c4)C(C)C3)ccc21` (configuration not stated)?
GCN5L2 inh: -7%; Pin1 inh: 1%; RGS4 inhibitor: -3%; KCNH2 3.1 block: -93*; KCNH2 WT inh: -4; PGK inhibitor: -14%

How did CC[C@@H](C(=O)[C@@H](C)[C@@H](O)[C@H](C)CCc1ccc(C)c(O)c1C(=O)O)C1O[C@](CC)(C2CC[C@](O)(CC)[C@H](C)O2)C[C@@H]1C (some centres not stated) do in these assays?
GCN5L2 inh: 16µM*

What do the screens show for `CCc1ccc(NC(=O)COC(=O)/C=C/c2ccco2)cc1`?
GCN5L2 inh: -8%; Pin1 inh: 4%; RGS4 inhibitor: 23%; KCNH2 3.1 block: -121*; KCNH2 WT inh: 18; PGK inhibitor: inconclusive

How did CC(Oc1ccc(Cl)cc1)C(=O)N1CCN(C(=O)c2ccco2)CC1 (configuration not stated) do in these assays?
GCN5L2 inh: -9%; Pin1 inh: -3%; RGS4 inhibitor: -11%; KCNH2 3.1 block: -164*; KCNH2 WT inh: -129*; PGK inhibitor: 8%

Results for CCOC(=O)CC(NC(=O)c1cc2cc(Cl)ccc2oc1=O)c1ccc(C)cc1 (configuration not stated) ?
GCN5L2 inh: 0%; Pin1 inh: 4%; RGS4 inhibitor: 19%; PGK inhibitor: 10%

What do the screens show for `Cc1ccc(-n2cnc3cc(C(=O)NCc4ccccc4Cl)ccc32)c(C)c1`?
GCN5L2 inh: -9%; Pin1 inh: 12%; RGS4 inhibitor: 21%; PGK inhibitor: 9%

What do the screens show for `O=S(=O)(NC1CCCCC1N1CCN(c2ccc(F)cc2)CC1)c1ccccc1` (configuration not stated)?
GCN5L2 inh: -25%; Pin1 inh: -3%; RGS4 inhibitor: 7%; KCNH2 3.1 block: -81*; KCNH2 WT inh: 27; PGK inhibitor: 3%

What do the screens show for `O=C1Nc2ccccc2CCC1Sc1nnc(-c2ccc(Cl)cc2)s1` (configuration not stated)?
GCN5L2 inh: -8%; Pin1 inh: -2%; RGS4 inhibitor: -17%; KCNH2 3.1 block: -72*; KCNH2 WT inh: 6; PGK inhibitor: -6%

What do the screens show for `Cc1cccc(C(C)C)c1NC(=O)c1ccc2c(c1)CCN2S(C)(=O)=O`?
GCN5L2 inh: -6%; Pin1 inh: -6%; RGS4 inhibitor: -6%; PGK inhibitor: inactive

What do the screens show for `CCN1CCN(c2ccc(S(=O)(=O)N3CCOCC3)cc2NC(=O)/C=C/c2ccc([N+](=O)[O-])cc2)CC1`?
GCN5L2 inh: -22%; Pin1 inh: 8%; RGS4 inhibitor: -42%; KCNH2 3.1 block: -75*; KCNH2 WT inh: -7; PGK inhibitor: 2%
